Several values for one entry are separate records, joined by “and”; a condition that tells them apart may be missing. Equal values may be shown once. Activity calls are given as the source filed them.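 The calls were made as follows, unless noted: active = compounds whose cell count with miR-34 switched on is under 0.7 times the count with it off; inactive = the rest.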
Key:
[1] = tested on: Aerobactin synthetase IucA (Klebsiella pneumoniae); experiment: inhibition of K. pneumoniae IucA enzyme – biochemical, Tocris library, absorbance (AID 1345561; call rule not given here;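 also: 100% = enzyme without compound and 0% = no enzyme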); conditions: purified IucA enzyme assay, absorbance (OD) read-out; stronger effect = lower value;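 tested at 8 µM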
[2] = viability loss with induced miR-34 in A549 – imaging, A549 dox-inducible miR-34, nuclei and caspase counts, primary screen (AID 1347080); conditions: A549 miR-34 inducible, Hoechst nuclei count, 48 h
[3] = galactose survival enhancers in mitochondrial complex I cybrids – cell-based, galactose medium, ATP luminescence, primary screen (AID 1645843;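 active = z-score of at least 1.8 in each of two replicates, scored against plate mean and spread of sample wells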;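 also: positive z means more ATP and so rescue of galactose-driven cybrid death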); conditions: complex I mutant cybrid cells, 72 h, stronger effect = higher value
[4] = stronger effect = lower value, cell number ratio, induced over uninduced
[5] = measured here: relative caspase fold change +Dox/-Dox
[6] = measured here: total cells with miR-34 induction, stronger effect = lower value
[7] = measured here: total cells without miR-34 induction

SMILES | remaining activity [1] | fold change [2, 4] | fold change [2, 5] | cell count [2, 6] | cell count [2, 7] | z-score [3]
CN(CC[C@@H](Oc1ccc(-c2ccccc2)cc1)c1ccc(F)cc1)CC(=O)O | 116% (inactive) | 0.898 (inactive) | 1.24 | 7970 | 8870 | 0.455 (inactive)
CCCCCCCCCCCCCCCC(=O)C(F)(F)F | 108% (inactive) | 1.01 (inactive) and 0.961 (inactive) | 0.782 and 1.06 | 5680 and 8900 | 5630 and 9260 | -0.105 (inactive)
COc1cc(OC)c(C(=O)CCCCN2CCC3(CC2)NC(=O)NC3=O)cc1NS(=O)(=O)c1ccc(C(F)(F)F)cc1 | 118% (inactive) | 0.962 (inactive) | 0.689 | 8560 | 8900 | -0.165 (inactive)
CCS(=O)(=O)N(C)[C@H]1c2cc(C#N)ccc2OC(C)(C)[C@@H]1O | 111% (inactive) | 0.889 (inactive) | 1.89 | 8640 | 9720 | 0.545 (inactive)
Cc1c(C(=O)NC2CCCCC2)sc2nc3ccc(N)cc3n12 | 120% (inactive) | 0.889 (inactive) | 1.46 | 5970 | 6720 | -0.625 (inactive)
N#C/C(=C\c1ccc(O)c(O)c1)C(=O)OCCc1cccs1 | 110% (inactive) | 0.871 (inactive) | 1.36 | 8430 | 9690 | -0.59 (inactive)
CN(C)c1nc(N)c(C(=O)Nc2cccnc2)nc1Cl | 113% (inactive) | 0.904 (inactive) | 1.39 | 5930 | 6560 | 0.61 (inactive)
COc1ccc(-n2[nH]c3c4c(ncc3c2=O)CCCCC4)cc1 | 115% (inactive) | 0.906 (inactive) | 1.8 | 8550 | 9440 | 2.12 (active)
Brc1cc2c(cc1[C@H]1Nc3ccccc3[C@H]3C=CC[C@H]31)OCO2 (racemic) | 123% (inactive) | 0.953 (inactive) | 1.69 | 6570 | 6900 | -0.975 (inactive)
Cc1cc(Cn2cnc3c2C[C@@H](C(=O)O)N(C(=O)C(c2ccccc2)c2ccccc2)C3)ccc1N(C)C | 122% (inactive) | 0.877 (inactive) | 0.611 | 8880 | 10100 | 0.245 (inactive)
CC(C)NCCN(C(C)C)S(=O)(=O)c1ccc(Cl)cc1Cl | 113% (inactive) | 0.946 (inactive) | 1.35 | 9040 | 9560 | -0.215 (inactive)
OC[C@H]1O[C@@H](n2cnc3c(N[C@H]4CCC[C@@H]4O)ncnc32)[C@H](O)[C@@H]1O | 116% (inactive) | 0.959 (inactive) | 0.92 | 8820 | 9190 | 0.09 (inactive)
Cc1cc(C)c(S(=O)(=O)Nc2cccc(C(F)(F)F)c2)c(C)c1 | 107% (inactive) | 0.995 (inactive) | 0.922 | 5690 | 5720 | -0.605 (inactive)
Nc1nc2c(ccc3ccccc32)s1 | 121% (inactive) | 0.908 (inactive) | 1.66 | 8670 | 9550 | 0.415 (inactive)
CC(C)n1nnc2cc(C(=O)O)ccc21 | 115% (inactive) | 0.911 (inactive) | 1.97 | 7770 | 8530 | 0.275 (inactive)
COc1ccc(CN2C(=O)C(=O)c3cc(OC(F)(F)F)ccc32)cc1 | 114% (inactive) | 0.793 (inactive) | 1.39 | 1960 | 2480 | -1.04 (inactive)
Cc1c(C(=O)NN2CCOCC2)nn(-c2ccc(Cl)cc2Cl)c1-c1ccc(I)cc1 | 115% (inactive) | 0.846 (inactive) | 0.864 | 8280 | 9790 | -0.285 (inactive)
O=C(O)c1cc(Oc2ccc([N+](=O)[O-])cc2)cc(Oc2ccc([N+](=O)[O-])cc2)c1 | 113% (inactive) | 0.979 (inactive) | 0.988 | 8410 | 8600 | 1.39 (inactive)
O=C1C=CC(=O)C2=C1C1c3ccccc3C2c2ccccc21 | 104% (inactive) | 0.889 (inactive) | 1.44 | 6130 | 6900 | -0.705 (inactive)
OC(c1ccccc1)C1CCN(CCc2ccccc2)CC1 (centres undefined) | 96.8% (inactive) | 0.917 (inactive) | 0.92 | 8660 | 9440 | -0.035 (inactive)
CCN(CC)CCCCC1CCN(CC(=O)N2c3ccccc3C(=O)Nc3cccnc32)CC1 | 105% (inactive) | 0.936 (inactive) | 1.52 | 8520 | 9110 | -0.225 (inactive)
COC(=O)C(Cc1ccc(OCCn2c(=O)sc3cc(C(=O)c4ccccc4)ccc32)cc1)C(=O)OC | 104% (inactive) | 0.909 (inactive) | 1.26 | 8190 | 9020 | -0.89 (inactive)
O[C@H](CNC[C@@H](O)[C@H]1CCc2cc(F)ccc2O1)[C@@H]1CCc2cc(F)ccc2O1 | 101% (inactive) | 1.03 (inactive) | 0.967 | 3230 | 3140 | -0.5 (inactive)
NCCCCCCCCCCNS(=O)(=O)c1cccc2c(Cl)cccc12 | 98.7% (inactive) | 0.827 (inactive) | 0.835 | 5900 | 7130 | -1.11 (inactive)
